High-throughput results: PubChem BioAssay, several laboratories
Only some compounds are listed: those with a hit (about 1.3% of all), similar ones and a draw of the others.
S1P2 ag: S1P2 (human) receptor agonism. O95136. activation, % at 4.5 µM. S1P2-expressing cell line, agonist reporter read-out. hit rate 0.46% among 97,000; in the data active = activation above about 16%;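 also: 0% = vehicle low control and 100% = maximal reference agonist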
Target sequence (O95136 whole entry, looked up): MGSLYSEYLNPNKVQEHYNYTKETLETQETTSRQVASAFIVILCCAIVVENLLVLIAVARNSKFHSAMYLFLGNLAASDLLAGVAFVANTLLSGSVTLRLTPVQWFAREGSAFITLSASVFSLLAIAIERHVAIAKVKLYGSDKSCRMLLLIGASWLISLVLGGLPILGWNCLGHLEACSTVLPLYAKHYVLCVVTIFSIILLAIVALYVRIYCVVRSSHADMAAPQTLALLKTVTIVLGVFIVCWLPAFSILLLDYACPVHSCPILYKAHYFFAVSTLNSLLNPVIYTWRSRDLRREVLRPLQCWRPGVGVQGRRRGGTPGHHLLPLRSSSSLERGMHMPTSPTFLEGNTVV
Calb biofilm kill: kills Candida albicans biofilms | C. albicans biofilm + clotrimazole, Alamar Blue | inhibition, % at 6 µM | hit rate 0.14% among 85,000 | AID 834;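 active = inhibition above 20%; inactive = inhibition below 20%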;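 also: preformed 24 hr biofilms exposed to compound for 48 hr; 0% = biofilm without compound and 100% = blank killed by clotrimazole plus chlorhexidine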
S1P2 blocker: S1P2 (human) receptor antagonism; hit rate 0.21% among 97,000; O95136; cell-based S1P2 antagonist assay, inhibition at 5 uM; inhibition, % at 5 µM; AID 736; in the data active = inhibition above about 45%;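 also: CRE beta-lactamase reporter cells expressing human S1P2 stimulated with S1P; 0% = agonist at EC80 alone and 100% = agonist plus reference antagonist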
Smad3 inh: inhibitors of human Smad3 transcription factor binding | P84022 | TR-FRET Smad3/Dy647-FoxH1 peptide binding, europium anti-His | inhibition, % at 25 µM | hit rate 0.29% among 88,000 | AID 630;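 active = compounds that reduce the energy-transfer binding signal between the protein and its labelled peptide by more than half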;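 also: 0% = Smad3 plus labelled peptide maximal FRET and 100% = peptide-only background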
GALR2 ag: agonists of human galanin receptor 2 (GALR2). AID 803. hit rate 0.48% among 140,000. O43603. GALR2-expressing cells, agonist activation read-out. activation, % (test concentration not listed); in the data active = activation above about 5%, passing the limit was not always enough;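 also: 0% = vehicle buffer wells and 100% = reference agonist at full effect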
GALR2 antag: GALR2 (human) receptor antagonism; hit rate 0.39% among 140,000; O43603; inhibition, % at 4 µM; AID 828; GALR2-expressing cells, antagonist mode; in the data active = inhibition above about 27%;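 also: cells stimulated with galanin 1-16 at roughly its EC80; 0% = agonist challenge control and 100% = basal control without agonist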
The depositor's hits bear a star; x = not tested or not shown; ! = not active in a repeat; [ ] = remark or other dose.

SMILES	S1P2 ag	Calb biofilm kill	S1P2 blocker	Smad3 inh	GALR2 ag	GALR2 antag
COc1ccc(-n2nc(C(=O)Nc3ccc4c(c3)OCO4)c3ccccc3c2=O)c(OC)c1	x	7	x	10	-2	5
C(=C\c1ccccc1)/CSc1nnc(-c2ccccc2)n1Cc1ccco1	53*	-3	-10	-5	-2	-3
O=C(Nc1ccc(F)cc1)c1sc2cc(C(F)(F)F)cnc2c1-c1cccs1	-5	-1	84*	14	0	0
Cc1cccn2c(=O)c(/C=C(\C#N)S(=O)(=O)c3ccccc3)c(N3CCC(C(N)=O)CC3)nc12	-2	6	0	-8	-1	-2
CN(C)CCC(=O)[C@]1(O)CC[C@@H]2[C@H]3CC=C4C[C@@H](O)CC[C@]4(C)[C@@H]3CC[C@]21C	x	x	x	7	x	x
O=C(NC1CCCC1)C(c1ccsc1)N(C(=O)Cc1cccs1)c1ccccc1 (configuration not stated)	-1	x	-24	x	-3	17
CCN(C(=O)CN1CCN(S(=O)(=O)c2cc(Cl)ccc2Cl)CC1)c1c(N)n(Cc2ccccc2)c(=O)[nH]c1=O	x	x	x	x	-2	12
C=CS(=O)(=O)c1ccc(Oc2ccc(S(=O)(=O)C=C)cc2)cc1	x	x	x	x	-3	91*
COc1ccccc1NS(=O)(=O)c1cc([N+](=O)[O-])ccc1N/N=C/c1c(C)[nH]c2ccccc12	-15	x	69*	x	-5	9
CCN1C(=O)C(O)(CC(=O)c2ccc3c(c2)OCCO3)c2ccccc21 (configuration not stated)	-1	12	18	1	-5	0
COc1ccc(NC(=O)c2c(Nc3ccccc3)sc(C(=O)c3ccc(F)cc3)c2N)cc1	-5	x	44	x	-3	-3
CCn1c2ccccc2c2cc(NC(=O)CSc3nnc(-c4ccc(OC)cc4)n3N)ccc21	-11	0	30	8	5.2*	9
O=C(CSc1nncn1-c1ccccc1)NCc1cccs1	-3	4	-2	-16	12*	-11
O=c1c2ccccc2nc(-c2ccccc2)n1Cc1ccco1	33*	0	-4	-8	-1	-9
O=C1/C(=C/c2ccco2)CCc2ccccc21	x	x	x	x	0	-4
CC1=CC(C)(C)Nc2cc(C)c(C)cc21	-1	3	11	-2	-1	-15
O=C(/C=C/c1cn(CC(O)CN2CCCCCC2)c2ccccc12)c1cccs1 (configuration not stated)	x	x	x	x	2	20
Cc1cc(/C=C2/SC(=S)N(c3cccc(C(F)(F)F)c3)C2=O)c(C)n1-c1cccnc1	-5	x	82*	x	-3	35*
CC(C)n1c(=N)c(C(=O)NCCc2ccccc2)cc2c(=O)n3ccccc3nc21	94*	13	-68	0	18*	-22
CCC1=C(C[C@H]2NCCc3ccccc32)C[C@H]2c3cc(OC)c(OC)cc3CCN2C1	x	x	x	5	x	x
CCC(=O)N1c2ccc(C)cc2C2=NNC(=S)NC21O (configuration not stated)	-2	x	-10	x	-1	-1
O=C(OCc1cc(=O)n2cc(Br)ccc2n1)c1ccc(Cl)c(S(=O)(=O)NCc2ccccc2)c1	x	x	x	x	0	8
CCOc1ncccc1C(=O)OCC(=O)Nc1cc(C)ccc1C	21*	10	-1	-4	-3	7
CCOC(=O)N1CCN(c2cc(NCCC(=O)O)c3c4c(onc24)-c2ccccc2C3=O)CC1	x	8	x	-8	0	6
Cc1ccc(CCN2CC(C(=O)NCCCN3CCCCCC3)CC2=O)cc1 (configuration not stated)	-4	4	9	66*	-1	-3
SMILES	S1P2 ag	Calb biofilm kill	S1P2 blocker	Smad3 inh	GALR2 ag	GALR2 antag
Cc1nn(CC2CCCCC2)c(N)c1-c1ccccc1	0	5	8	-9	1	0
S[C@@H]1CCCN(Cc2ccccc2)C1	x	x	x	56*	x	x
Cc1cc(C)cc(-c2nc(-c3ccncc3)no2)c1	-12	21*	-11	-5	-4	0
Nc1nc(N)c(N=Nc2ccc(C(=O)O)c(O)c2)c(N)n1	x	x	x	55*	x	x
C/C(N[O-])=C(\C)[N+]([O-])=[Co].CC(=N\[O-])/C(C)=N/[O-].O[C@@H]1[CH-]CCCC1.c1ccncc1	x	x	x	71*	x	x
Cc1cc[n+]2cc(-c3cccc([N+](=O)[O-])c3)c(-c3cccc([N+](=O)[O-])c3)cc2c1	x	x	x	x	-1	0
Cc1cc(O)ccc1C1(c2ccc(O)cc2C)OC(=O)c2ccccc21	1	11	-25	-7	-1	-11
CCN(CC)S(=O)(=O)c1ccc(N/N=C/c2ccc(OC)c(OC)c2OC)nc1	x	x	x	x	-1	1
C=CCNc1ncnc2c1[nH]c1ccccc12	-2	5	-5	-1	-2	24
CCN(CC)CCCNC(CC(=O)Nc1cccc([N+](=O)[O-])c1)C(=O)O (configuration not stated)	x	x	x	x	0	-1
CC1CCN(c2nc(-c3ccccc3O)nc3ccccc23)CC1	-4	5	-14	4	-2	14
Cc1cc(-c2cc(C)c(O)c(C(C)(C)C)c2)cc(C(C)(C)C)c1O	x	x	x	63*	x	x
COC(=O)c1sccc1NC(=O)CSc1nnnn1-c1ccccc1C	-1	27*	-7	0	-2	1
CCn1c(=N)c(C(=O)OC)cc2c(=O)n3ccccc3nc21	x	9	x	5	x	x
O=C(COc1ccccc1-c1ccccc1)N/N=C/c1ccc2ccccc2c1	x	x	x	x	6.8*	12
CCc1nc(SCc2cccnc2)c2c(=O)n(C)c(=O)n(C)c2n1	17*	3	-40	10	-1	-2
CCn1c2ccccc2c2cc(NC(C)=O)ccc21	-3	44*	-12	4	-1	9
CN(C)S(=O)(=O)c1cc(NC(=O)COC(=O)CCSc2ccc(Cl)cc2)ccc1Cl	x	x	x	x	0	-1
NS(=O)(=O)c1ccc(N2N=C(c3ccc(Br)cc3)CC2c2ccc(F)cc2)cc1 (configuration not stated)	161*	x	-115	x	156*	-38
CC(=O)Nc1ccc(NC(=O)c2cc(C)nn2-c2ccccc2)cc1	-2	-7	2	9	-1	-8
Cc1c(C(=O)O)nc(/C=C/C(=O)O)[nH]c1=O	x	x	x	4	x	x
O=C1C2CSCN2C(=O)CN1CCCN1CCN(C(c2ccccc2)c2ccccc2)CC1 (configuration not stated)	x	x	x	x	0	-4
Cn1c(N)nc2c(nc(OCc3ccccc3)n2[C@H]2O[C@H](CO)[C@@H](O)[C@@H]2O)c1=O	x	x	x	74*	x	x
Cc1cc(C(c2ccc(C)o2)c2ccc(C)o2)c(O)c([N+](=O)[O-])c1	-4	78*	-36	20	-4	-6
O=C(O)c1ccc(/C=N/N=C2c3ccccc3-c3ccccc32)cc1	x	x	x	11	x	x
Oc1ccccc1-c1nc(N2CCCC2)c2ccccc2n1	-7	5	-35	55*[fluorescence artefact?]	-2	-10
